Laboratory results reported in paper PMC9911399, “Two distinct binding modes provide the RNA-binding protein RbFox with extraordinary sequence specificity”.
Where a chain is given by its changes, count along the chain named. Over roughly 16,000 sequences, “ka relative to ugcaugu” has its median near 0.096; the highest 2% begin near 0.35. Shown is part of a subset that was picked to be rich in the highest values.

T1: RBFOX1 RRM RbFoxmut (Fox-RRM*) (Homo sapiens, UniProt Q9NWB1 109-208, R118D;E147R;N151S;E152T)
T1 sequence: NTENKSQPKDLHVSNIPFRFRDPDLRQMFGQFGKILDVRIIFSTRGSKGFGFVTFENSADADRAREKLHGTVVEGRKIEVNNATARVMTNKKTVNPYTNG

B1: GUGGAAC (DNA:RNA)
RNA: GGGAGACCGGAAUUCAGAUUGUCCGUGGAACUUAAAUCCCGUCGUAGCCACCA
DNA 1: CAATCTGAATTCCGGTCTCCC
DNA 2: TGGTGGCTACGACGGGATT
B2: CAAUUGA (DNA:RNA)
RNA: GGGAGACCGGAAUUCAGAUUGUCCCAAUUGAUUAAAUCCCGUCGUAGCCACCA
DNA 1: CAATCTGAATTCCGGTCTCCC
DNA 2: TGGTGGCTACGACGGGATT
B3: GGUCCAG (DNA:RNA)
RNA: B1 RNA with U26G, G27U, G28C, A29C, C31G
DNA 1: CAATCTGAATTCCGGTCTCCC
DNA 2: TGGTGGCTACGACGGGATT
B4: GCCCCAG (DNA:RNA)
RNA: B1 RNA with U26C, G27C, G28C, A29C, C31G
DNA 1: CAATCTGAATTCCGGTCTCCC
DNA 2: TGGTGGCTACGACGGGATT
B5: CAUGAAU (DNA:RNA)
RNA: B1 RNA with G25C, U26A, G27U, C31U
DNA 1: CAATCTGAATTCCGGTCTCCC
DNA 2: TGGTGGCTACGACGGGATT
B6: AAUACGG (DNA:RNA)
RNA: B2 RNA with C25A, A27U, U28A, U29C, A31G
DNA 1: CAATCTGAATTCCGGTCTCCC
DNA 2: TGGTGGCTACGACGGGATT
B7: CUGUACC (DNA:RNA)
RNA: B1 RNA with G25C, G28U, A30C
DNA 1: CAATCTGAATTCCGGTCTCCC
DNA 2: TGGTGGCTACGACGGGATT
B8: AGCUGAC (DNA:RNA)
RNA: B1 RNA with G25A, U26G, G27C, G28U, A29G
DNA 1: CAATCTGAATTCCGGTCTCCC
DNA 2: TGGTGGCTACGACGGGATT
B9: AUGUCCG (DNA:RNA)
RNA: B1 RNA with G25A, G28U, A29C, A30C, C31G
DNA 1: CAATCTGAATTCCGGTCTCCC
DNA 2: TGGTGGCTACGACGGGATT
B10: AUGUUUG (DNA:RNA)
RNA: B2 RNA with C25A, A26U, A27G, G30U, A31G
DNA 1: CAATCTGAATTCCGGTCTCCC
DNA 2: TGGTGGCTACGACGGGATT
B11: AUGUUCG (DNA:RNA)
RNA: B2 RNA with C25A, A26U, A27G, G30C, A31G
DNA 1: CAATCTGAATTCCGGTCTCCC
DNA 2: TGGTGGCTACGACGGGATT
B12: ACCAUGU (DNA:RNA)
RNA: B2 RNA with C25A, A26C, A27C, U28A, A31U
DNA 1: CAATCTGAATTCCGGTCTCCC
DNA 2: TGGTGGCTACGACGGGATT
B13: AUGGAUG (DNA:RNA)
RNA: B1 RNA with G25A, A30U, C31G
DNA 1: CAATCTGAATTCCGGTCTCCC
DNA 2: TGGTGGCTACGACGGGATT
B14: GUCCAUG (DNA:RNA)
RNA: B1 RNA with G27C, G28C, A30U, C31G
DNA 1: CAATCTGAATTCCGGTCTCCC
DNA 2: TGGTGGCTACGACGGGATT
B15: CCAUGUA (DNA:RNA)
RNA: B2 RNA with A26C, U29G, G30U
DNA 1: CAATCTGAATTCCGGTCTCCC
DNA 2: TGGTGGCTACGACGGGATT
B16: AUGGAGA (DNA:RNA)
RNA: B1 RNA with G25A, A30G, C31A
DNA 1: CAATCTGAATTCCGGTCTCCC
DNA 2: TGGTGGCTACGACGGGATT
B17: AUGUUGU (DNA:RNA)
RNA: B2 RNA with C25A, A26U, A27G, A31U
DNA 1: CAATCTGAATTCCGGTCTCCC
DNA 2: TGGTGGCTACGACGGGATT
B18: AUGUGUA (DNA:RNA)
RNA: B2 RNA with C25A, A26U, A27G, U29G, G30U
DNA 1: CAATCTGAATTCCGGTCTCCC
DNA 2: TGGTGGCTACGACGGGATT
B19: AUGUAUA (DNA:RNA)
RNA: B1 RNA with G25A, G28U, A30U, C31A
DNA 1: CAATCTGAATTCCGGTCTCCC
DNA 2: TGGTGGCTACGACGGGATT
B20: AUGGAUC (DNA:RNA)
RNA: B1 RNA with G25A, A30U
DNA 1: CAATCTGAATTCCGGTCTCCC
DNA 2: TGGTGGCTACGACGGGATT
B21: ACUUAUG (DNA:RNA)
RNA: B2 RNA with C25A, A26C, A27U, U29A, G30U, A31G
DNA 1: CAATCTGAATTCCGGTCTCCC
DNA 2: TGGTGGCTACGACGGGATT
B22: UCCAUGA (DNA:RNA)
RNA: B2 RNA with C25U, A26C, A27C, U28A
DNA 1: CAATCTGAATTCCGGTCTCCC
DNA 2: TGGTGGCTACGACGGGATT
B23: GGAGUCA (DNA:RNA)
RNA: B2 RNA with C25G, A26G, U28G, G30C
DNA 1: CAATCTGAATTCCGGTCTCCC
DNA 2: TGGTGGCTACGACGGGATT
B24: CCAACAG (DNA:RNA)
RNA: B2 RNA with A26C, U28A, U29C, G30A, A31G
DNA 1: CAATCTGAATTCCGGTCTCCC
DNA 2: TGGTGGCTACGACGGGATT
B25: ACGGAGA (DNA:RNA)
RNA: B1 RNA with G25A, U26C, A30G, C31A
DNA 1: CAATCTGAATTCCGGTCTCCC
DNA 2: TGGTGGCTACGACGGGATT
B26: GAUCACA (DNA:RNA)
RNA: B2 RNA with C25G, A27U, U28C, U29A, G30C
DNA 1: CAATCTGAATTCCGGTCTCCC
DNA 2: TGGTGGCTACGACGGGATT
B27: GAUCCGG (DNA:RNA)
RNA: B2 RNA with C25G, A27U, U28C, U29C, A31G
DNA 1: CAATCTGAATTCCGGTCTCCC
DNA 2: TGGTGGCTACGACGGGATT
B28: CUUCGGA (DNA:RNA)
RNA: B2 RNA with A26U, A27U, U28C, U29G
DNA 1: CAATCTGAATTCCGGTCTCCC
DNA 2: TGGTGGCTACGACGGGATT
B29: AUGUGUU (DNA:RNA)
RNA: B1 RNA with G25A, G28U, A29G, A30U, C31U
DNA 1: CAATCTGAATTCCGGTCTCCC
DNA 2: TGGTGGCTACGACGGGATT
B30: AUGUGUG (DNA:RNA)
RNA: B1 RNA with G25A, G28U, A29G, A30U, C31G
DNA 1: CAATCTGAATTCCGGTCTCCC
DNA 2: TGGTGGCTACGACGGGATT
B31: AUGUGUC (DNA:RNA)
RNA: B1 RNA with G25A, G28U, A29G, A30U
DNA 1: CAATCTGAATTCCGGTCTCCC
DNA 2: TGGTGGCTACGACGGGATT
B32: AUGUCCC (DNA:RNA)
RNA: B1 RNA with G25A, G28U, A29C, A30C
DNA 1: CAATCTGAATTCCGGTCTCCC
DNA 2: TGGTGGCTACGACGGGATT
B33: AUGUGCG (DNA:RNA)
RNA: B1 RNA with G25A, G28U, A29G, A30C, C31G
DNA 1: CAATCTGAATTCCGGTCTCCC
DNA 2: TGGTGGCTACGACGGGATT
B34: AUGUGCC (DNA:RNA)
RNA: B1 RNA with G25A, G28U, A29G, A30C
DNA 1: CAATCTGAATTCCGGTCTCCC
DNA 2: TGGTGGCTACGACGGGATT

Target: T1, RBFOX1 RRM RbFoxmut (Fox-RRM*)
Experiment: EMSA; HiTS-Eq, 1 nM pool, 10 min; buffer printed only for the single-RNA assays: 10 mM Tris pH 7.5, 150 mM NaCl, 3.4 mM EDTA, 0.001% NP-40, 30 C
Details: tags: His6 N-terminal (pET28a); label: 5' 32P
In short: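 Purified RbFox RRM (wild type or mutant) was equilibrated for 10 min in 50 µL with 1 nM of a 5′-radiolabelled pool of RNA with 7 randomized nucleotides, its flanks annealed to DNA oligonucleotides, across increasing protein concentrations. Free RNA was separated by 8% native PAGE, excised, reverse-transcribed, PCR-barcoded and sequenced on an Illumina HiSeq 2500. Relative association constants came from read-count changes of each variant against the control reaction, normalised to the cognate motif.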

First: B1
Second: B2
The binding signal of the first is higher: 0.112 KA relative to UGCAUGU for the first, 0.0875 KA relative to UGCAUGU for the second.

First: B3
Second: B4
The binding signal of the first is lower: 0.0861 KA relative to UGCAUGU for the first, 0.117 KA relative to UGCAUGU for the second.

First: B5
Second: B6
The binding signal of the first is higher: 0.114 KA relative to UGCAUGU for the first, 0.0866 KA relative to UGCAUGU for the second.

First: B7
Second: B8
The binding signal of the first is higher: 0.137 KA relative to UGCAUGU for the first, 0.109 KA relative to UGCAUGU for the second.

First: B9
Second: B10
The binding signal of the first is lower: 0.14 KA relative to UGCAUGU for the first, 0.626 KA relative to UGCAUGU for the second.

First: B11
Second: B12
The binding signal of the first is higher: 0.412 KA relative to UGCAUGU for the first, 0.102 KA relative to UGCAUGU for the second.

First: B13
Second: B14
The binding signal of the first is higher: 0.64 KA relative to UGCAUGU for the first, 0.151 KA relative to UGCAUGU for the second.

First: B15
Second: B16
The binding signal of the first is higher: 0.2 KA relative to UGCAUGU for the first, 0.139 KA relative to UGCAUGU for the second.

First: B17
Second: B18
The binding signal of the first is lower: 0.245 KA relative to UGCAUGU for the first, 0.364 KA relative to UGCAUGU for the second.

First: B19
Second: B20
The binding signal of the first is lower: 0.23 KA relative to UGCAUGU for the first, 0.298 KA relative to UGCAUGU for the second.

Compared with B21, B22 is lower in binding signal: 0.125 KA relative to UGCAUGU for the first, 0.11 KA relative to UGCAUGU for the second.

First: B23
Second: B24
The binding signal of the first is lower: 0.0995 KA relative to UGCAUGU for the first, 0.108 KA relative to UGCAUGU for the second.

First: B25
Second: B26
The binding signal of the first is higher: 0.0992 KA relative to UGCAUGU for the first, 0.0738 KA relative to UGCAUGU for the second.

Compared with B27, B28 is higher in binding signal: 0.06 KA relative to UGCAUGU for the first, 0.0749 KA relative to UGCAUGU for the second.

First: B29
Second: B30
The binding signal of the first is lower: 0.174 KA relative to UGCAUGU for the first, 0.443 KA relative to UGCAUGU for the second.

First: B31
Second: B32
The binding signal of the first is higher: 0.289 KA relative to UGCAUGU for the first, 0.0715 KA relative to UGCAUGU for the second.

First: B33
Second: B34
The binding signal of the first is lower: 0.231 KA relative to UGCAUGU for the first, 0.372 KA relative to UGCAUGU for the second.
